Measured values taken from PubChem BioAssay (EPA / NIEHS).
Values joined by “and” are separate entries in the source; they are usually repeats but may differ in a detail not shown here. Equal entries are not always repeated. Where a structure was tested more than once in an assay, its records may differ in their call. Active and inactive are the calls of the source. The calls were made as follows: active = hit-call score of the fitted dose curve at least 0.9, where 1 is the maximum; inactive = score below 0.9.

Assays:
[1] = read-out: Plasminogen activator inhibitor-1 (PAI1), SERPINE1 (gene 5054); test: BSK_MyoF_PAI1: BioMAP Diversity Plus: MyoF Assay for Plasminogen activator inhibitor-1 (PAI1) Biomarker Activity (AID 2284256); conditions: primary human lung fibroblasts;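 also: PAI-1 protein level measured by ELISA in fibroblast cultures; PAI-1 read 24 h after compound addition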
Outline: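 In this multiplexed primary-cell system, fibroblasts from human lung received compound for 24 h before ELISA detection of PAI-1; overt toxicity was checked by SRB (0.1%, TCA-fixed, 560 nm) in parallel wells.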

CD69, CD69 (gene 969) = test: BSK_IMphg_CD69: BioMAP Diversity Plus: IMphg Assay for CD69 Biomarker Activity (AID 2284257); conditions: primary human endothelial cells with macrophages
Outline: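 Human venular endothelial cells co-cultured with macrophages; CD69 quantified by ELISA 24 h after compound addition. Activity fitted in the positive direction relative to DMSO baseline; cytotoxicity tracked in parallel cultures via SRB total-protein staining.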

[2] = read-out: Eotaxin 3, CCL26 (gene 10344); test: BSK_BF4T_Eotaxin3: BioMAP Diversity Plus: BF4T Assay for Eotaxin 3 Biomarker Activity (AID 2284258); conditions: primary human bronchial epithelial cells with fibroblasts
Outline: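 Co-culture of human bronchial epithelial cells and dermal fibroblasts, exposed to chemicals for 24 h versus DMSO. Eotaxin-3 quantified by ELISA; cytotoxicity checked in parallel cultures by sulforhodamine B total-protein staining.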

[3] = read-out: Monocyte Chemoattractant Protein-1 (MCP1), CCL2 (gene 6347); test: BSK_BF4T_MCP1: BioMAP Diversity Plus: BF4T Assay for Monocyte Chemoattractant Protein-1 (MCP1) Biomarker Activity (AID 2284259); conditions: primary human bronchial epithelial cells with fibroblasts
Outline: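 Co-culture of bronchial epithelial cells and dermal fibroblasts dosed with chemical; MCP-1 measured by ELISA 24 h later. Activity fitted in positive direction versus DMSO; cytotoxicity checked by SRB staining in parallel cultures.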

[4] = read-out: Intercellular Adhesion Molecule 1 (ICAM1), ICAM1 (gene 3383); test: BSK_BF4T_ICAM1: BioMAP Diversity Plus: BF4T Assay for Intercellular Adhesion Molecule 1 (ICAM1) Biomarker Activity (AID 2284260); conditions: primary human bronchial epithelial cells with fibroblasts
Outline: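 Co-culture of human bronchial epithelial cells and dermal fibroblasts exposed 24 h to chemical; cell-surface ICAM-1 quantified by ELISA. Parallel SRB total-protein staining assessed cytotoxicity; activity fitted relative to DMSO.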

[5] = read-out: Interleukin-8 (IL8), CXCL8 (gene 3576); test: BSK_MyoF_IL8: BioMAP Diversity Plus: MyoF Assay for Interleukin-8 (IL8) Biomarker Activity (AID 2284261); conditions: primary human lung fibroblasts
Outline: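 DMSO-normalised, upward-fitted IL-8 ELISA signal; human lung fibroblasts, 24 h chemical treatment.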

CD90, THY1 (gene 7070) = test: BSK_BF4T_CD90: BioMAP Diversity Plus: BF4T Assay for CD90 Biomarker Activity (AID 2284262); conditions: primary human bronchial epithelial cells with fibroblasts
Outline: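 Co-culture of human bronchial epithelial cells and dermal fibroblasts, 24 h compound exposure. Cell-surface CD90 measured by ELISA relative to DMSO; parallel SRB total-protein staining for cytotoxicity.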

[6] = read-out: Interleukin-8 (IL8), CXCL8 (gene 3576); test: BSK_BF4T_IL8: BioMAP Diversity Plus: BF4T Assay for Interleukin-8 (IL8) Biomarker Activity (AID 2284263); conditions: primary human bronchial epithelial cells with fibroblasts
Outline: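 Human bronchial epithelial cells with dermal fibroblasts co-culture; IL-8 measured by ELISA 24 hours after dosing, fitted vs DMSO. Cytotoxicity tracked in parallel cultures by SRB total-protein staining.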

[7] = read-out: Interleukin-1 alpha (IL1a), IL1A (gene 3552); test: BSK_BF4T_IL1a: BioMAP Diversity Plus: BF4T Assay for Interleukin-1 alpha (IL1a) Biomarker Activity (AID 2284264); conditions: primary human bronchial epithelial cells with fibroblasts
Outline: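 Human bronchial epithelial cells co-cultured with dermal fibroblasts, dosed and read at 24 h. Secreted/surface IL-1α quantified by ELISA; gain-of-signal fitted relative to DMSO baseline. Parallel SRB total-protein staining tracked cytotoxicity.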

[8] = read-out: Macrophage Inflammatory Protein-1 Alpha (MIP1a), CCL3 (gene 6348); test: BSK_IMphg_MIP1a: BioMAP Diversity Plus: IMphg Assay for Macrophage Inflammatory Protein-1 Alpha (MIP1a) Biomarker Activity (AID 2284255); conditions: primary human endothelial cells with macrophages
Outline: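 Co-culture of human venular endothelial cells and macrophages exposed to compounds for 24 h; MIP-1a measured by ELISA relative to DMSO. Cytotoxicity assessed in parallel cultures by sulforhodamine B total-protein staining at 560 nm.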

Measured: AC50

Cc1ccc(S(=O)(=O)OCC(F)(F)C(F)(F)C(F)(F)C(F)(F)C(F)(F)C(F)F)cc1
active: [3] 7.88 µM
inactive: [1] | CD69, CD69 (gene 969) | [2] | [3] | [4] | [5] | CD90, THY1 (gene 7070) | [6] | [7]

O=C(O)C(F)(F)C(F)(F)C(F)(F)C(F)(F)C(F)(F)C(F)(F)C(F)(F)C(F)(F)C(F)(F)C(F)F
active: CD69, CD69 (gene 969) 30 µM | [2] 5.95 µM | [3] 13.3 µM and 3.36 µM | [4] 25.6 µM and 17.8 µM | CD90, THY1 (gene 7070) 17.3 µM and 1.67 µM | [7] 38.8 µM and 20.5 µM
inactive: [8] | CD69, CD69 (gene 969) | [2] | [5] | [6]

FC(F)(F)C(F)(F)C(F)(F)C(F)(F)C(F)(F)C(F)(F)C(F)(F)Br
inactive: [1] | CD69, CD69 (gene 969) | [2] | [3] | [4] | [5] | CD90, THY1 (gene 7070) | [6] | [7]

CC(CCl)OP(=O)(OC(C)CCl)OC(C)CCl (stereo not given)
inactive: [1] | [5]

C=CC(F)(F)C(F)(F)C(F)(F)C(F)(F)C(F)(F)C(F)(F)C(F)(F)C(F)(F)F
inactive: [8] | CD69, CD69 (gene 969) | [2] | [3] | [4] | [5] | CD90, THY1 (gene 7070) | [6] | [7]

O=C(O)C(F)(F)C(F)(F)C(F)(F)C(F)(F)C(F)(F)C(F)(F)C(F)(F)C(F)(F)C(F)(F)C(F)(F)C(F)(F)C(F)(F)C(F)(F)F
inactive: [1] | CD69, CD69 (gene 969) | [2] | [3] | [4] | [5] | CD90, THY1 (gene 7070) | [6] | [7]

O=C(O)C(F)(F)C(F)(F)C(F)(F)C(F)(F)C(F)(F)C(F)(F)C(F)(F)C(F)(F)C(F)(F)C(F)(F)C(F)(F)C(F)(F)F
inactive: [8] | CD69, CD69 (gene 969) | [2] | [3] | [4] | [5] | CD90, THY1 (gene 7070) | [6] | [7]

N=C(N)C(F)(F)C(F)(F)C(F)(F)C(F)(F)C(F)(F)C(F)(F)C(F)(F)F
active: [2] 38.9 µM
inactive: [1] | CD69, CD69 (gene 969) | [2] | [3] | [4] | [5] | CD90, THY1 (gene 7070) | [6] | [7]

FC(F)(F)C(F)(F)C(F)(F)C(F)(F)CCI
inactive: [8] | [1] | CD69, CD69 (gene 969) | [2] | [3] | [4] | [5] | CD90, THY1 (gene 7070) | [6] | [7]
active: [3] 7.18 µM | [5] 5.95 µM

FC(F)(F)C(F)(F)C(F)(F)C(F)(F)C(F)(F)C(F)(F)C(F)(F)C(F)(F)CCS
inactive: [1] | CD69, CD69 (gene 969) | [2] | [3] | [4] | [5] | CD90, THY1 (gene 7070) | [6] | [7]

O=P(O)(O)OCCC(F)(F)C(F)(F)C(F)(F)C(F)(F)C(F)(F)C(F)(F)F
inactive: [1] | CD69, CD69 (gene 969) | [2] | [3] | [4] | [5] | CD90, THY1 (gene 7070) | [6] | [7]

O=C(O)C=C(C(F)(F)F)C(F)(F)F
active: [2] 10.8 µM
inactive: [1] | CD69, CD69 (gene 969) | [2] | [3] | [4] | [5] | CD90, THY1 (gene 7070) | [6] | [7]

FC(F)(F)C(F)(F)C(F)(F)C(F)(F)C(F)(F)C(F)(F)CC1CO1 (stereo not given)
inactive: [8] | [1] | CD69, CD69 (gene 969) | [2] | [3] | [4] | [5] | CD90, THY1 (gene 7070) | [6] | [7]

FC(F)(F)C(F)(F)C(F)(F)C(F)(F)C(F)(F)C(F)(F)C(F)(F)I
active: [6] 0.0527 µM
inactive: [1] | CD69, CD69 (gene 969) | [2] | [3] | [4] | [5] | CD90, THY1 (gene 7070) | [6] | [7]

FC1CC(F)(F)C(F)(F)C1(F)F (stereo not given)
inactive: [8] | CD69, CD69 (gene 969) | [2] | [3] | [4] | [5] | CD90, THY1 (gene 7070) | [6] | [7]

C=CC(F)(F)C(F)(F)C(F)(F)C(F)(F)C(F)(F)C(F)(F)C(F)(F)C(F)(F)C=C
inactive: [8] | CD69, CD69 (gene 969) | [2] | [3] | [4] | [5] | CD90, THY1 (gene 7070) | [6] | [7]

O=C(O)C(F)(F)C(F)(F)F
active: [3] 48 µM
inactive: [8] | CD69, CD69 (gene 969) | [2] | [3] | [4] | [5] | CD90, THY1 (gene 7070) | [6] | [7]

C=C(C)C(=O)OCC(F)(F)C(F)(F)C(F)(F)C(F)(F)C(F)(F)C(F)(F)C(F)(F)F
inactive: CD69, CD69 (gene 969) | [2] | [3] | [4] | [5] | CD90, THY1 (gene 7070) | [6] | [7]
